The results in this text go back to ChEMBL document CHEMBL4513216, “Probing the Open Global Health Chemical Diversity Library for Multistage-Active Starting Points for Next-Generation Antimalarials” (ACS Infect Dis, 2020).

Each structure is given as a SMILES string. The campaign covered roughly 69,000 compounds. About 8,600 (12%) showed an effect of 50% or more. The sample as a whole holds a higher share of strong results than the screen did.

For the assay, the system named is Plasmodium berghei. Description: Screen against P. berghei liver stage (PbLuc), transformed with Luciferase, at 10uM. Type of assay: functional, HepG2. To be noted: tested at 10 uM.
With `Cc1noc(C)c1CN(C)C(C)c1cccs1` (centres undefined), the INHIBITION is on record as 46.4%.

Regarding `CC(C)NC(=O)COc1ccc(-c2nc(C(C)C)no2)cc1`, the INHIBITION was 10.7%.

Regarding `O=C1CCNc2ccc(F)cc2CN1Cc1ccco1`, the INHIBITION is on record as 1.8%. Consider `CCc1cnc2c(c1Nc1ccc(C)c(F)c1)c(=O)n(C)c(=O)n2C`, for which the INHIBITION is on record as 53.1%. With `CCN1CC(C(=O)NCCCc2nc(C)c(C)s2)CC1=O` (centres undefined) the figure was 45.8%.

Take `CCc1cnc(CN(C)C2CCN(CCn3cc(C#N)cn3)C2)o1` (centres undefined): the INHIBITION is reported as 52.5%. With `CN1CCC(N2CCOC[C@H]2c2nc(-c3ccncc3)c[nH]2)CC1` the figure was 35.8%. For the molecule `O=C(NCC1CC[C@@H]2[C@@H]1OCCN2Cc1cccs1)c1ccco1` (some centres undefined), the INHIBITION was 12.1%.

`CC(=O)N[C@@H]1CN(C(=O)CC2CC2)C[C@H]1O`: the INHIBITION is given as 49.9%. For `CC(C)n1nc2c(cc1=O)CN(c1ncnc3ccccc13)CC2`, the INHIBITION was 94.5%. In the case of `Cc1noc(C)c1CCC(=O)NCCc1cccs1`, the INHIBITION is given as -1.99%. Take `COc1ccc(C2(C(=O)N3CC(c4cccnc4)C3)CC2(C)C)cc1` (centres undefined): the INHIBITION was 55.4%. With `CC(=O)c1ccc(CNC(=O)c2cc(C)nn2C)nc1C` the figure was -34%; with `CC(=O)Nc1ccc(-n2ccc3nc(N4CCCC4)ncc3c2=O)cc1`, 80.5%; with `CC(C)CC(C)N(C)C(=O)c1nc(S(C)(=O)=O)n2ccccc12` (centres undefined), 1.8%. With `Fc1ccccc1CN1C[C@H](OCC2CCOCC2)[C@H]2OCCC[C@H]21` the figure was -28.8%. On to `Cc1ccc(N2CCCN(C(=O)CCc3nccs3)CC2)nn1`, for which the INHIBITION is on record as 3.73%. With `CN(C)c1ncccc1CNC(=O)NCc1ccc(Cl)s1` the figure was -10.1%. As for `CCC(C)(C)NC(=O)c1nnn(-c2cccc3c2CCN(C)C3)c1C`, the INHIBITION worked out at 36.3%. As to `O=C(CC1CC1)N[C@@H]1CN(Cc2nccs2)C[C@@H]2CCCO[C@@H]21`, the INHIBITION is 29%. Consider `CCN(CC(=O)NC1(C)CCS(=O)(=O)C1)Cc1ccc(OC)c(F)c1` (centres undefined), for which the INHIBITION was -9.37%.

For `Clc1cc(NCc2ncc[nH]2)nc2[nH]ccc12`, the INHIBITION is recorded as -19.8%. With `CCCC12CN3CC(CCC)(CN(C1)C3c1[nH]c(=O)[nH]c(=O)c1C)C2=O` (centres undefined) the figure was 17.1%. With `CC(C(=O)N(C)C)N1CCc2onc(-c3cccc(F)c3)c2C1` (centres undefined) the figure was 40.9%; with `COC1COC2(CCN(C(=O)c3cscn3)CC2)C1` (centres undefined), 53.9%. Consider `O=C1[C@H]2CN(Cc3cccs3)C[C@H]2CN1c1ccsc1`, for which the INHIBITION is reported as 14.8%. With `O=C(c1ccsc1)N1CCO[C@@H]2CN(Cc3nccs3)C[C@@H]2C1` the figure was 42.1%.

Take `Cn1cnnc1C1CCCN(C(=O)NCc2ccccc2)C1` (centres undefined): the INHIBITION worked out at -33.7%. Regarding `CCCn1ncc(C(=O)NC2CCN(CC3CCCO3)CC2)c1C` (centres undefined), the INHIBITION came out at 34.4%.

Regarding `CC(C)c1nc(CN(C)C(=O)CNS(=O)(=O)c2cccs2)cs1`, the INHIBITION worked out at 26.6%. As for `Cc1ccc(N2CCC(Nc3ccc4nnc(C)n4n3)CC2)nc1`, the INHIBITION was found to be 58.7%. `O=C(O)CCn1ccc(=O)c2cc(F)ccc21`: the INHIBITION stood at 38.1%. With `Cc1cc(C(=O)NCCC(=O)N2CCCc3ccccc32)no1` the figure was 1.51%; with `O=c1c2sccc2nc2n1CCN(Cc1ccc(F)c(F)c1)CC2`, 31.6%.
